Consider 87 molecules from PubChem BioAssay AID1259415 (National Center for Advancing Translational Sciences (NCATS), 2018).

Where “and” joins values, the source holds several entries; their conditions need not be identical. Equal values may be shown once. Screen size: about 410,000 compounds; about 18,000 (4.4%) were called active. Roughly 7% stayed inconclusive and do not appear here. This is one part of a sample in which actives are shown more often than they occur. Rule as the data show it: active = activity change below about -60%; inconclusive = no clear call, values can overlap the other calls; inactive = above about -39%.
% is scaled to controls: 0 for no effect and ±100 for the full control effect.

The experiment is described as follows: qHTS Assay for inhibitors of the human cytomegalovirus (HCMV). The following applies: HFF cells, HCMV-luciferase reporter, 72 h; at 57.5 µM; active compounds read low. The procedure, abridged:
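Steps: HFFs plated, 16 h 37C; compounds added; HCMV-luciferase added to MOI 1 PFU/cell; 72 h 37C; OneGlo reagent, 5 min room temperature; luminescence read, normalized to controls.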
Regarding `O=C(Nc1cccc(Cl)c1)c1csnn1`, the activity change, negative = inhibition was -2.8% (inactive).
Take `CCC(=O)N1CCN(c2ccccc2NC(=O)COc2cccc(C)c2C)CC1`: the activity change, negative = inhibition was -63.8% (active).
For `O=C(CCNC(=O)c1ccc(Cl)cc1)NC1CCCc2ccccc21` (configuration not stated), the activity change, negative = inhibition was -82% (active).
With `Cc1cc(C)c(/C=C/c2onc(C)c2S(=O)(=O)N2CCC(C(=O)Nc3ccc(Cl)cc3C)CC2)c(C)c1`, the activity change, negative = inhibition is -20.3% (inactive).
As to `CCc1ccc(NC(=O)c2cc(S(=O)(=O)N3CCCC(C)C3)cn2C)cc1` (configuration not stated), the activity change, negative = inhibition was -13.1% (inactive).
For the molecule `Cc1ccc(NC(=O)CCNC(=O)c2ccc([N+](=O)[O-])cc2)cc1S(=O)(=O)N1CCOCC1`, the activity change, negative = inhibition is -102% (active).
Take `O=C(c1ccco1)N(Cc1nc2ccccc2c(=O)[nH]1)C1CCCC1`: the activity change, negative = inhibition is -0.921% (inactive).
As for `CCn1c(C)c(C)c2cc(C(=O)N3CCN(c4cccc(C)c4C)CC3)ccc21`, the activity change, negative = inhibition is 0% (inactive) and 13.6% (inactive).
Consider `Cc1nc2ccn(Cc3cccs3)c(=O)c2cc1C(=O)NCc1ccc(Cl)cc1`, for which the activity change, negative = inhibition is 0.24% (inactive).
In the case of `NS(=O)(=O)c1ccc(CCNC(=O)COC(=O)COc2cccc(C(F)(F)F)c2)cc1`, the activity change, negative = inhibition is -3.4% (inactive).
Take `O=C(O)CC(SCC(=O)Nc1ccc(Br)cc1)C(=O)O` (configuration not stated): the activity change, negative = inhibition is -19% (inactive).
Consider `CN(Cc1ccccc1)c1ncnc2onc(-c3ccc(F)cc3)c12`, for which the activity change, negative = inhibition was -33.7% (inactive).
As for `CCOC(=O)c1ccc(CN(Cc2ccccc2)S(=O)(=O)c2ccc(Cl)cc2)cc1`, the figure is -6.46% (inactive).
As for `Cc1nn(C(C)C(=O)NCCc2ccccc2)c(=O)c2c1sc1ccccc12` (configuration not stated), the figure is -39.3% (inactive); as for `CCOc1cc(N2CCOCC2)c(OCC)cc1NC(=O)COc1cccc2cccnc12`, -104% (active).
For `COc1ccc(CN2CCc3nc(Nc4ccccc4)ncc3C2)c(OC)c1OC`, the activity change, negative = inhibition is -16.7% (inactive).
Turning to `COc1ccc(CN2C(=O)C(NC(=O)c3cccc(C)c3)(C(F)(F)F)N=C2c2ccccc2)cc1` (configuration not stated), the activity change, negative = inhibition was -8.44% (inactive).
For the molecule `O=C(CSc1nnc(SCc2ccc(Cl)cc2)s1)N/N=C/c1ccccc1Cl`, the activity change, negative = inhibition is 13.9% (inactive).
Turning to `COC(=O)c1ccccc1NC(=O)c1cc(-c2ccccc2O)no1`, the activity change, negative = inhibition was -14.2% (inactive).
Regarding `Cc1cccc(-n2c(SCC(N)=O)nc3c(c2=O)C2(CCCCC2)Cc2ccccc2-3)c1`, the activity change, negative = inhibition is -70.4% (active).
For `CCN(CC)S(=O)(=O)c1ccc(C(=O)N=c2sc3cccc(OC)c3n2C)cc1`, the activity change, negative = inhibition was -2.8% (inactive).
As for `CN(C(=O)CN1CCN(c2cc(-c3ccc(OCc4ccccc4)cc3)ncn2)CC1)c1ccccc1`, the figure is -71.2% (active); as for `CCC(=O)N1c2ccccc2CC1C(=O)N1CCN(c2cccc(OC)c2)CC1` (configuration not stated), 16.8% (inactive); as for `CC(=O)N1c2ccc(S(=O)(=O)N3CCCC(C(=O)Nc4cccc(Cl)c4)C3)cc2CC1C` (configuration not stated), -62.5% (active).
Consider `O=S(=O)(c1cnccc1N1CCN(/N=C/c2ccc(Br)cc2)CC1)N1CCCCC1`, for which the activity change, negative = inhibition is -6.47% (inactive).
For `COc1ccc(-n2nc3c(c2NC(=O)Cc2cccc(C)c2)CS(=O)C3)cc1` (configuration not stated), the activity change, negative = inhibition is 0.139% (inactive).
As for `CC1CCN(C(=O)COC(=O)c2cc(=O)[nH]c3ccccc23)CC1`, the figure is 10.6% (inactive).
Take `COc1ccc(-c2noc(CSc3nnc(-c4ccccc4)n3-c3ccc(F)cc3)n2)c(OC)c1`: the activity change, negative = inhibition was -21.4% (inactive).
Next, `CC[n+]1c(C)n(-c2ccccc2)c2ccc(NC(C)=O)cc21`: -79.8% (active); `C=CCN1C(=O)C(Cc2ccc(OCC)cc2)SC1=Nc1ccc(C(=O)O)cc1` (configuration not stated): 10.9% (inactive).
As for `Fc1cccc(-c2nc3c(N4CCOCC4)nccc3[nH]2)c1`, the figure is 6.37% (inactive); as for `CCOC(=O)Cn1c(=O)n(C2CCCCC2)c2nc(-c3cccc(OC)c3)nc(C(N)=O)c21`, 18.1% (inactive); as for `CCc1ccc(CN(Cc2ccco2)C(=O)COc2ccc(Cl)c(C)c2)cc1`, -9.02% (inactive).
Turning to `COc1ccc2c(c1)c(=O)c(C(=O)c1ccccc1)cn2CC(=O)Nc1ccc2c(c1)OCCO2`, the activity change, negative = inhibition was -4.48% (inactive).
Take `CC(=O)N1CCCc2cc(S(=O)(=O)Nc3ccc(Cl)cc3F)ccc21`: the activity change, negative = inhibition is -24.4% (inactive).
For the molecule `CCNC(=O)C1(C)CCCN1C(=O)c1ccc(N(C)C)cc1` (configuration not stated), the activity change, negative = inhibition was -8.81% (inactive).
For `COc1ccccc1CNC(=O)CS(=O)(=O)c1cccc2nsnc12`, the activity change, negative = inhibition was 22.9% (inactive).
Consider `Cc1cc(F)ccc1S(=O)(=O)Nc1ccc(C(=O)N(C)Cc2ccco2)cc1`, for which the activity change, negative = inhibition is -17.3% (inactive).
Turning to `CSc1nn(Cc2cccc(C)c2)c(N)c1S(=O)(=O)c1ccccc1`, the activity change, negative = inhibition is -39.1% (inactive).
With `N#Cc1cccc(CN2CCC(=O)N([C@H](CO)c3ccccc3)CC2)c1`, the activity change, negative = inhibition was -24.2% (inactive).
Next, `Cc1ccc2c(c1)N(C(=O)Nc1ccc(Br)cc1F)CCO2`: -2.87% (inactive); `O=c1oc2ccccc2cc1-c1cn(-c2ccccc2)c(=S)[nH]1`: -86.5% (active).
On to `O=[N+]([O-])c1ccc(N/N=C2/CCCCC2c2ccccn2)c([N+](=O)[O-])c1` (configuration not stated), for which the activity change, negative = inhibition is 4.73% (inactive).
For `CCOC1=C2[C@@H](CN(S(=O)(=O)c3ccc(C)cc3)[C@H]2c2ccccc2F)[C@H]2C(=O)N(Cc3ccccc3)C(=O)[C@H]2C1`, the activity change, negative = inhibition is -19.7% (inactive).
As for `O=C(Cn1c(=O)n(Cc2ccccc2)c(=O)c2sc3ccccc3c21)Nc1ccccc1F`, the activity change, negative = inhibition was 20.5% (inactive).
Regarding `CCCNC(=O)c1ccc(N2CCC3(CC2)CC(c2cccc(Br)c2)=NO3)c(NC(=O)c2ccco2)c1`, the activity change, negative = inhibition is -2.24% (inactive).
For `COc1ccc2c3c([nH]c2c1)[C@@H](CO)N(C(=O)C1CC1)CC31CCN(Cc2nccs2)CC1`, the activity change, negative = inhibition is -2.14% (inactive).
With `O=C(CCn1c(=O)c2ccccc2n(Cc2ccc(Cl)cc2)c1=O)NCc1ccc2c(c1)OCO2`, the activity change, negative = inhibition is 10.1% (inactive).
Next, `Cc1ccccc1OS(=O)(=O)c1cccc([N+](=O)[O-])c1`: -19.5% (inactive); `Cc1ccc(NC(=O)CC2C(=O)N(Cc3ccccc3)C(=S)N2NC(=O)c2cccc(F)c2)c(C)c1` (configuration not stated): -70.8% (active); `Cc1nc(SCC(=O)Nc2ccc(C(=O)O)cc2)n[nH]1`: -2.57% (inactive).
Consider `Cc1cccc(CN2CCN(C3CN(Cc4cn(Cc5ccccc5F)nn4)S(=O)(=O)C3)CC2)c1` (configuration not stated), for which the activity change, negative = inhibition was -0.715% (inactive).
Next, `Cc1cccc(-n2c(C)cc(/C=N\NC(=O)c3cccs3)c2C)c1`: -61.8% (active); `COC(=O)c1scc(-c2ccc(C)cc2)c1S(=O)(=O)Nc1cc(Cl)c(OC)cc1OC`: -32.1% (inactive).
As for `Cn1c(=O)c2c(nc(N3CCCCCC3)n2CC(O)COc2ccc(Cl)cc2)n(C)c1=O` (configuration not stated), the activity change, negative = inhibition is 16.7% (inactive).
In the case of `COc1ccccc1OCCCn1c(-c2ccc(Cl)cc2)nc2ccccc2c1=O`, the activity change, negative = inhibition was 39.4% (inactive).
With `CCOc1ccccc1C(=O)Nc1ccc2c(c1)N(C)C(=O)c1ccccc1S2`, the activity change, negative = inhibition is 5.48% (inactive).
On to `O=C(CSc1nc2ccccc2c(=O)n1-c1ccccc1F)N1CCOCC1`, for which the activity change, negative = inhibition is -17.8% (inactive).
For the molecule `Cc1nn(-c2ccc([N+](=O)[O-])cc2)c(N)c1-c1ccccc1`, the activity change, negative = inhibition was -65.4% (active).
With `CC1=C(c2ccc(C)c(C)c2)S(=O)(=O)NC1=NCc1ccccc1Cl`, the activity change, negative = inhibition was -23% (inactive).
In the case of `COc1ccc(-c2cc(C(=O)NCc3cc(OC)c(OC)c(OC)c3)[nH]n2)cc1`, the activity change, negative = inhibition was 3.93% (inactive).
As for `O=C(Nc1cccc(S(=O)(=O)N2CCCC2)c1)c1cncc(Br)c1`, the figure is -5.81% (inactive).
`O=C1CCCCC1C(=O)c1ccccc1` (configuration not stated): the activity change, negative = inhibition was 7.64% (inactive).
As to `Clc1ccc(-c2cc(COc3ccccc3)no2)cc1Cl`, the activity change, negative = inhibition is 0.868% (inactive).
For the molecule `C/C(=N\NC(=O)C1(C)CC1(Br)Br)c1ccc(C)cc1C` (configuration not stated), the activity change, negative = inhibition is 2.84% (inactive).
`NS(=O)(=O)c1ccc(CNC(=O)c2cc(S(=O)(=O)N3CCOCC3)ccc2N2CCCC2)cc1`: the activity change, negative = inhibition is -10.4% (inactive).
Take `C[n+]1ccc(/C=C/c2c[nH]c3ccccc23)cc1`: the activity change, negative = inhibition was -99.1% (active).
As for `O=C(C1CCN(Cc2ccc(Cl)cc2)CC1)N1CCN(Cc2ccc3c(c2)OCO3)CC1`, the activity change, negative = inhibition is -63% (active).
Take `COc1cc2c(cc1OC)C(c1ccccc1Br)NC(=O)C2` (configuration not stated): the activity change, negative = inhibition is -67.4% (active).
Next, `C/C(=N\Nc1ccc([N+](=O)[O-])cc1)c1ccc(-n2nncc2C(C)(C)C)cc1`: -14.8% (inactive); `O=C(NCCS(=O)(=O)N1CCN(c2ccc(F)cc2)CC1)c1ccccc1Br`: 20.8% (inactive).
In the case of `Cc1cc(OCCCC(=O)NCCN2C(=O)S/C(=C\c3cccnc3)C2=O)ccc1Cl`, the activity change, negative = inhibition is -21.9% (inactive).
`O=C(CSc1nccn1Cc1ccc(F)cc1)NCc1ccccc1`: the activity change, negative = inhibition is -14.9% (inactive).
For `COc1ccc(CCNC(=O)C(=O)NCc2ccccc2C)cc1OC`, the activity change, negative = inhibition was -36% (inactive).
As for `CC1=C(C)CC(C(=O)NNC(=O)c2ccccc2O)C(C(=O)O)C1` (configuration not stated), the figure is -89.9% (active); as for `Cc1cccc(C2CC(=O)Oc3c2c(=O)n(C)c2ccccc32)c1` (configuration not stated), 18.7% (inactive); as for `Cc1ccc(OCC(=O)Nc2ccccc2Sc2ccc(Cl)cc2)c([N+](=O)[O-])n1`, -14.6% (inactive).
Take `CCOc1ccc(NC(=O)C(=O)NCCc2csc3nc(-c4ccccc4F)nn23)cc1`: the activity change, negative = inhibition was 18.8% (inactive).
On to `COc1ccc2[nH]c3nc(SCC(=O)NC4CC4)nnc3c2c1`, for which the activity change, negative = inhibition was 13.8% (inactive).
With `CNS(=O)(=O)c1ccc(NC(=O)Nc2ccc3c(c2)OCO3)cc1`, the activity change, negative = inhibition is 61.9% (inactive).
As for `Cc1cc(C)nc(NC(=O)Nc2ccccc2C(F)(F)F)n1`, the figure is -62.1% (active); as for `Cc1ccc(N(CC(=O)NCc2ccc(Cl)cc2)S(=O)(=O)N(C)C)cc1`, -16.9% (inactive).
As for `CN1C(=O)/C(=C/C=C2\SCCN2C)OC1=S`, the figure is 143% (inactive).
For `COc1ccc(-c2c(C)nn3c(N4CCC(C(=O)NCCC(C)C)CC4)cc(C)nc23)cc1OC`, the activity change, negative = inhibition is 1.6% (inactive).
Turning to `COc1ccc(CC(=O)Nc2ccc3c(c2)CCC3)cc1S(=O)(=O)N1CCOCC1`, the activity change, negative = inhibition is -10.6% (inactive).
For the molecule `CCOC(=O)NN1C(=O)c2ccccc2NC1c1ccccc1O` (configuration not stated), the activity change, negative = inhibition was 54.6% (inactive).
For the molecule `CC1CCN(c2nc3ccc(C(=O)N4CCN(c5ccccc5)CC4)cc3s2)CC1`, the activity change, negative = inhibition was 31.7% (inactive).
